Several values for one entry are separate records, joined by “and”; a condition that tells them apart may be missing. Identical values can stand only once. Screen size: about 5,500 compounds; about 2,000 (36%) were called active. About 18% were inconclusive and are not listed. Cut-off read from the data, not from the text of the source: active = normalized growth mostly below about 0.91 (no sharp cut-off); inconclusive = no clear call, values can overlap the other calls; inactive = mostly above about 0.92. Some of the results follow.
Test: chemical genetic growth profiling, strain panel (AID 1159580);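 note: tested at 20 µM; growth read once vehicle control cultures reached saturation at 30 °C; 1 = growth at the plate median or of vehicle wells; lower values mean less growth of the strain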
Details: growth OD

Measured: normalized growth

CCC(C)C(=O)OC1[C@@H]2CC3=C4CC(=O)O[C@@H](c5ccoc5)[C@]4(C)CCC3[C@@](C)(C2=O)[C@@H](CC(=O)OC)C1(C)C (stereo partly specified)
inactive: S. cerevisiae deletion strains, locus YAL021C, strain ccr4, hits give low values 1.02 | S. cerevisiae deletion strains, locus YAL026C, strain drs2, hits give low values 1.01 | S. cerevisiae deletion strains, locus YAL030W, strain snc1, hits give low values 1.01 | S. cerevisiae deletion strains, locus YBL061C, strain skt5, hits give low values 1.01 | S. cerevisiae deletion strains, locus YBR009C, strain hhf1, hits give low values 1.01 | S. cerevisiae deletion strains, locus YBR021W, strain FUR4, hits give low values 1 | S. cerevisiae deletion strains, locus YBR023C, strain chs3, hits give low values 1 | S. cerevisiae deletion strains, locus YBR171W, strain sec66, hits give low values 1.01 | S. cerevisiae deletion strains, locus YBR229C, strain ROT2, hits give low values 0.999 | S. cerevisiae deletion strains, locus YBR231C, strain swc5, hits give low values 1.01 | S. cerevisiae deletion strains, locus YBR279W, strain paf1, hits give low values 1.01 | S. cerevisiae deletion strains, locus YCL011C, strain gbp2, hits give low values 1.01 | S. cerevisiae deletion strains, locus YCL016C, strain dcc1, hits give low values 1.01 | S. cerevisiae deletion strains, locus YCL029C, strain bik1, hits give low values 1 | S. cerevisiae deletion strains, locus YCL061C, strain MRC1, hits give low values 1 | S. cerevisiae deletion strains, locus YCL069W, strain vba3, hits give low values 1.02 | S. cerevisiae deletion strains, locus YCR088W, strain abp1, hits give low values 1 | S. cerevisiae deletion strains, locus YDL005C, strain med2, hits give low values 1 | S. cerevisiae deletion strains, locus YDL035C, strain GPR1, hits give low values 0.987 | S. cerevisiae deletion strains, locus YDL040C, strain nat1, hits give low values 0.991 | S. cerevisiae deletion strains, locus YDL074C, strain BRE1, hits give low values 1.01 | S. cerevisiae deletion strains, locus YDL101C, strain DUN1, hits give low values 1.02 | S. cerevisiae deletion strains, locus YDL185W, strain tfp1, hits give low values 1.01 | S. cerevisiae deletion strains, locus YDL192W, strain arf1, hits give low values 0.994 | S. cerevisiae deletion strains, locus YDR001C, strain nth1, hits give low values 1 | S. cerevisiae deletion strains, locus YDR069C, strain doa4, hits give low values 0.992 | S. cerevisiae deletion strains, locus YDR101C, strain arx1, hits give low values 0.991 | S. cerevisiae deletion strains, locus YDR137W, strain rgp1, hits give low values 0.961 | S. cerevisiae deletion strains, locus YDR159W, strain sac3, hits give low values 0.998 | S. cerevisiae deletion strains, locus YDR162C, strain NBP2, hits give low values 0.995 | S. cerevisiae deletion strains, locus YDR195W, strain ref2 0.987 | S. cerevisiae deletion strains, locus YDR297W, strain sur2, hits give low values 1.01 | S. cerevisiae deletion strains, locus YDR318W, strain mcm21, hits give low values 1 | S. cerevisiae deletion strains, locus YDR334W, strain swr1, hits give low values 1 | S. cerevisiae deletion strains, locus YDR335W, strain msn5, hits give low values 1.01 | S. cerevisiae deletion strains, locus YDR388W, hits give low values 1.01 | S. cerevisiae deletion strains, locus YDR392W, strain spt3, hits give low values 0.979 | S. cerevisiae deletion strains, locus YDR502C, strain sam2, hits give low values 1.02 | S. cerevisiae deletion strains, locus YEL003W, strain gim4, hits give low values 1.01 | S. cerevisiae deletion strains, locus YEL037C, strain rad23, hits give low values 1.01 | S. cerevisiae deletion strains, locus YEL061C, strain CIN8 (second series), hits give low values 1.01 | S. cerevisiae deletion strains, locus YER015W, strain faa2, hits give low values 0.999 | S. cerevisiae deletion strains, locus YER016W, strain bim1, hits give low values 0.999 | S. cerevisiae deletion strains, locus YER110C, hits give low values 1.02 | S. cerevisiae deletion strains, locus YER111C, strain swi4, hits give low values 0.99 | S. cerevisiae deletion strains, locus YER155C, strain BEM2 (second series), hits give low values 1.01 | S. cerevisiae deletion strains, locus YER155C, strain BEM2, hits give low values 1.01 | S. cerevisiae deletion strains, locus YER167W, strain BCK2, hits give low values 1 | S. cerevisiae deletion strains, locus YFR010W, strain ubp6, hits give low values 1.02 | S. cerevisiae deletion strains, locus YGL078C, strain dbp3, hits give low values 1.02 | S. cerevisiae deletion strains, locus YGL086W, strain mad1, hits give low values 1 | S. cerevisiae deletion strains, locus YGL167C, strain pmr1, hits give low values 1.01 | S. cerevisiae deletion strains, locus YGL173C, strain kem1, hits give low values 1 | S. cerevisiae deletion strains, locus YGL227W, strain vid30, hits give low values 0.999 | S. cerevisiae deletion strains, locus YGL240W, strain doc1, hits give low values 0.989 | S. cerevisiae deletion strains, locus YGL248W, strain PDE1, hits give low values 1.01 | S. cerevisiae deletion strains, locus YGL253W, strain hxk2, hits give low values 1.03 | S. cerevisiae deletion strains, locus YGR078C, strain PAC10, hits give low values 1.02 | S. cerevisiae deletion strains, locus YGR135W, strain pre9, hits give low values 1.04 | S. cerevisiae deletion strains, locus YGR229C, strain SMI1, hits give low values 0.982 | S. cerevisiae deletion strains, locus YGR252W, strain gcn5, hits give low values 1.02 | S. cerevisiae deletion strains, locus YHR013C, strain ard1, hits give low values 1.01 | S. cerevisiae deletion strains, locus YHR027C, strain rpn1, hits give low values 0.994 | S. cerevisiae deletion strains, locus YHR030C, strain SLT2, hits give low values 0.959 | S. cerevisiae deletion strains, locus YHR079C, strain IRE1 (second series), hits give low values 1.01 | S. cerevisiae deletion strains, locus YHR079C, strain IRE1, hits give low values 0.95 | S. cerevisiae deletion strains, locus YHR094C, strain hxt1, hits give low values 1 | S. cerevisiae deletion strains, locus YHR129C, strain ARP1, hits give low values 1.01 | S. cerevisiae deletion strains, locus YHR142W, strain chs7, hits give low values 1.04 | S. cerevisiae deletion strains, locus YHR200W, strain rpn10, hits give low values 1 | S. cerevisiae deletion strains, locus YIL066C, strain RNR3, hits give low values 0.998 | S. cerevisiae deletion strains, locus YIL073C, strain SPO22, hits give low values 1.06 | S. cerevisiae deletion strains, locus YIL125W, strain kgd1, hits give low values 0.998 | S. cerevisiae deletion strains, locus YIR030C, strain dcg1, hits give low values 1 | S. cerevisiae deletion strains, locus YJL092W, strain hpr5, hits give low values 1 | S. cerevisiae deletion strains, locus YJL095W, strain BCK1 (second series), hits give low values 1 | S. cerevisiae deletion strains, locus YJL095W, strain BCK1, hits give low values 1.04 and 0.958 | S. cerevisiae deletion strains, locus YJL115W, strain asf1, hits give low values 1 | S. cerevisiae deletion strains, locus YJL129C, strain trk1, hits give low values 1.01 | S. cerevisiae deletion strains, locus YJL134W, strain LCB3, hits give low values 1 | S. cerevisiae deletion strains, locus YJL154C, strain vps35, hits give low values 1 | S. cerevisiae deletion strains, locus YJL164C, strain tpk1, hits give low values 1.02 | S. cerevisiae deletion strains, locus YJL166W, strain qcr8, hits give low values 1.01 | S. cerevisiae deletion strains, locus YJL168C, strain set2, hits give low values 1.01 | S. cerevisiae deletion strains, locus YJL187C, strain SWE1 (second series), hits give low values 1.03 | S. cerevisiae deletion strains, locus YJL187C, strain SWE1, hits give low values 1.01 | S. cerevisiae deletion strains, locus YJR066W, strain TOR1, hits give low values 0.91 | S. cerevisiae deletion strains, locus YJR075W, strain HOC1, hits give low values 1.01 | S. cerevisiae deletion strains, locus YKL009W, strain mrt4, hits give low values 0.965 | S. cerevisiae deletion strains, locus YKL068W, hits give low values 0.999 | S. cerevisiae deletion strains, locus YKL085W, strain MDH1 (second series), hits give low values 0.988 | S. cerevisiae deletion strains, locus YKL085W, strain MDH1, hits give low values 0.988 | S. cerevisiae deletion strains, locus YKL160W, strain elf1, hits give low values 1.01 | S. cerevisiae deletion strains, locus YKR001C, strain vps1, hits give low values 1.01 | S. cerevisiae deletion strains, locus YKR026C, strain gcn3, hits give low values 1.01 | S. cerevisiae deletion strains, locus YKR091W, strain srl3, hits give low values 1 | S. cerevisiae deletion strains, locus YLL001W, strain dnm1, hits give low values 1.01 | S. cerevisiae deletion strains, locus YLL026W, hits give low values 1 | S. cerevisiae deletion strains, locus YLL041C, strain sdh2, hits give low values 1.01 | S. cerevisiae deletion strains, locus YLR027C, strain aat2, hits give low values 1.02 | S. cerevisiae deletion strains, locus YLR039C, strain RIC1, hits give low values 0.974 | S. cerevisiae deletion strains, locus YLR058C, strain SHM2, hits give low values 1.01 | S. cerevisiae deletion strains, locus YLR102C, strain apc9, hits give low values 1 | S. cerevisiae deletion strains, locus YLR113W, strain HOG1, hits give low values 1.03 | S. cerevisiae deletion strains, locus YLR221C, strain rsa3, hits give low values 0.998 | S. cerevisiae deletion strains, locus YLR258W, strain gsy2, hits give low values 1.01 | S. cerevisiae deletion strains, locus YLR262C, strain YPT6 (second series), hits give low values 0.947 | S. cerevisiae deletion strains, locus YLR268W, strain sec22, hits give low values 0.989 | S. cerevisiae deletion strains, locus YLR320W, strain mms22, hits give low values 1.01 | S. cerevisiae deletion strains, locus YLR342W, strain FKS1 (second series), hits give low values 1 | S. cerevisiae deletion strains, locus YLR342W, strain FKS1, hits give low values 1 | S. cerevisiae deletion strains, locus YLR357W, strain rsc2, hits give low values 0.991 | S. cerevisiae deletion strains, locus YLR370C, strain arc18, hits give low values 1.01 | S. cerevisiae deletion strains, locus YLR371W, strain rom2, hits give low values 1 | S. cerevisiae deletion strains, locus YLR384C, strain iki3, hits give low values 1.02 | S. cerevisiae deletion strains, locus YLR418C, strain cdc73, hits give low values 1.04 | S. cerevisiae deletion strains, locus YML016C, strain PPZ1, hits give low values 0.997 | S. cerevisiae deletion strains, locus YML032C, strain rad52, hits give low values 1.01 | S. cerevisiae deletion strains, locus YML120C, strain ndi1, hits give low values 1 | S. cerevisiae deletion strains, locus YML124C, strain tub3, hits give low values 1.01 | S. cerevisiae deletion strains, locus YMR058W, strain fet3, hits give low values 1.01 | S. cerevisiae deletion strains, locus YMR078C, strain ctf18, hits give low values 1.01 | S. cerevisiae deletion strains, locus YMR125W, strain sto1, hits give low values 1 | S. cerevisiae deletion strains, locus YMR129W, hits give low values 1.01 | S. cerevisiae deletion strains, locus YMR205C, strain PFK2, hits give low values 1 | S. cerevisiae deletion strains, locus YMR223W, strain ubp8, hits give low values 1 | S. cerevisiae deletion strains, locus YMR231W, strain pep5, hits give low values 0.973 | S. cerevisiae deletion strains, locus YMR307W, strain GAS1, hits give low values 1.05 | S. cerevisiae deletion strains, locus YNL067W, strain RPL9B, hits give low values 1.03 | S. cerevisiae deletion strains, locus YNL071W, strain lat1, hits give low values 1.01 | S. cerevisiae deletion strains, locus YNL128W, strain TEP1, hits give low values 0.995 | S. cerevisiae deletion strains, locus YNL183C, strain NPR1, hits give low values 0.927 | S. cerevisiae deletion strains, locus YNL209W, strain ssb2, hits give low values 1 | S. cerevisiae deletion strains, locus YNL233W, strain BNI4, hits give low values 0.995 | S. cerevisiae deletion strains, locus YNL248C, strain rpa49, hits give low values 1 | S. cerevisiae deletion strains, locus YNL250W, strain rad50, hits give low values 1.03 | S. cerevisiae deletion strains, locus YNL271C, strain bni1, hits give low values 1 | S. cerevisiae deletion strains, locus YNL298W, strain CLA4, hits give low values 1.02 | S. cerevisiae deletion strains, locus YNL307C, strain MCK1, hits give low values 1 | S. cerevisiae deletion strains, locus YNL322C, strain KRE1 (second series), hits give low values 0.999 | S. cerevisiae deletion strains, locus YNR049C, strain mso1, hits give low values 1.01 | S. cerevisiae deletion strains, locus YNR052C, strain pop2, hits give low values 1.01 | S. cerevisiae deletion strains, locus YOL012C, strain htz1 1.11 | S. cerevisiae deletion strains, locus YOL147C, strain pex11, hits give low values 1 | S. cerevisiae deletion strains, locus YOR001W, strain rrp6, hits give low values 1.01 | S. cerevisiae deletion strains, locus YOR061W, strain CKA2, hits give low values 0.995 | S. cerevisiae deletion strains, locus YOR069W, strain VPS5, hits give low values 1.01 | S. cerevisiae deletion strains, locus YOR070C, strain gyp1, hits give low values 1.01 | S. cerevisiae deletion strains, locus YOR080W, strain dia2, hits give low values 0.996 | S. cerevisiae deletion strains, locus YOR083W, strain WHI5, hits give low values 1 | S. cerevisiae deletion strains, locus YOR106W, strain vam3, hits give low values 1.02 | S. cerevisiae deletion strains, locus YOR136W, strain idh2, hits give low values 0.994 | S. cerevisiae deletion strains, locus YOR144C, strain elg1, hits give low values 1.01 | S. cerevisiae deletion strains, locus YOR184W, strain ser1, hits give low values 0.983 | S. cerevisiae deletion strains, locus YOR231W, strain MKK1, hits give low values 0.973 | S. cerevisiae deletion strains, locus YOR265W, strain rbl2, hits give low values 0.999 | S. cerevisiae deletion strains, locus YOR270C, strain vph1, hits give low values 1.03 | S. cerevisiae deletion strains, locus YOR290C, strain snf2, hits give low values 0.978 | S. cerevisiae deletion strains, locus YOR316C, strain cot1, hits give low values 1 | S. cerevisiae deletion strains, locus YPL051W, strain arl3, hits give low values 1 | S. cerevisiae deletion strains, locus YPL078C, strain atp4, hits give low values 1.04 | S. cerevisiae deletion strains, locus YPL106C, strain sse1, hits give low values 1.01 | S. cerevisiae deletion strains, locus YPL240C, strain hsp82, hits give low values 1 | S. cerevisiae deletion strains, locus YPL241C, strain CIN2, hits give low values 0.998 | S. cerevisiae deletion strains, locus YPL256C, strain CLN2, hits give low values 0.943 | S. cerevisiae deletion strains, locus YPR119W, strain clb2, hits give low values 1.01 | S. cerevisiae deletion strains, locus YPR141C, strain kar3, hits give low values 1.01 | S. cerevisiae deletion strains, locus YPR163C, strain tif3, hits give low values 1 | S. cerevisiae deletion strains, locus YPR167C, strain met16, hits give low values 0.995 | S. cerevisiae deletion strains, strain wtn01, hits give low values 0.993 | S. cerevisiae strains, strain wild type, hits give low values 0.978

— PubChem BioAssay AID1159580 (chemical genetic matrix, 2015)
